Structures are written as SMILES.

The test has as its target AMP-activated protein kinase, AMPK (Homo sapiens) (UniProt P54646+O43741+P54619+Q9UGJ0+Q9Y478+Q13131+Q9UGI9). Put plainly: AMP-dependent Kinase enzyme assay. An in vitro enzyme assay that detects ADP turnover that is directly proportional to AMPK activity. This uses naive AMPK that is activated during the assay with MK-8722. Format: functional. On the set-up: scale not given: direction of the effect not stated beside the values. The note with it: 30 µM.
With `NC(=O)CN1CCc2c(Br)ccc(F)c2C1`, the Percent Effect turned out to be 1.51%.
Regarding `CCOCc1ccc(NC(=O)N2CCOC3(CCC3)C2)cc1`, the Percent Effect was -2.16%.
Consider `CN(C)Cc1cn(-c2ccccc2C(=O)NCC2CCCCN2C)cn1` (stereo not given), for which the Percent Effect was -15.9%.
Next, `O=C(Nc1cccc(N2CCOCC2)c1)N[C@H](CO)c1ccccc1`: 6.04%; `CC(c1nccs1)N(C)S(=O)(=O)NCc1ccccc1` (stereo not given): -1.57%.
Turning to `CC(=O)N1CCC(NC(=O)CN2CCCc3c(C)ccc(F)c32)CC1`, the Percent Effect is 5.92%.
Under `O=C1CN(Cc2cn(CC3CCN(C4CCSCC4)CC3)nn2)CCN1` stands -3.51%; under `NC(=O)C1CCN(C(=O)NC(Cc2ccccc2)C(F)(F)F)CC1` (stereo not given), 0.0823%; under `CC(c1ccncn1)N(C)S(=O)(=O)NCc1ccccc1` (stereo not given), -13.5%.
Under `Cc1c(C(=O)NCCCS(C)(=O)=O)cccc1-c1ccccn1` stands 10.6%; under `Cc1nccn1CCCN1CCCC(c2nccn2C)C1` (stereo not given), -14.7%; under `Cc1cc(C)n(CC2CCN(CC(O)Cn3cccn3)CC2)n1` (stereo not given), -0.567%.
Consider `O=C1NCCN(Cc2ccccc2)C1CC(=O)N1CCc2n[nH]cc2C1` (stereo not given), for which the Percent Effect is -20.4%.
On to `O=C(CCn1cccn1)NCCOc1ccc2c(c1)OCO2`, for which the Percent Effect is -5.16%.
As for `CN(CCc1ccccc1)Cc1c(C2CCNCC2)[nH]c2ncccc12`, the Percent Effect was 7.86%.
As to `OCCC1CCN(c2ccnc3ccsc23)C1` (stereo not given), the Percent Effect was 1.38%.
As to `C[C@@H]1CN(C(=O)C2(Cn3cccn3)CC2)C[C@@]1(O)C1CCC1`, the Percent Effect is 5.58%.
Take `CCc1ccc(C(=O)NC2CCCN(c3ccn(C)n3)C2=O)o1` (stereo not given): the Percent Effect was -0.669%.
Next, `CN(Cc1cc(Cl)c2c(c1)OCO2)Cc1cscn1`: -12.9%; `Cc1ccccc1[C@@H]1CN(CCOCCO)C[C@H]1C(=O)O`: -1.24%.

Values taken from ChEMBL document CHEMBL3988442, “University of Dundee, Small-Polar-MMV Screening Library” (2021).
